Screening data from PubChem BioAssay.
In the library only some 0.51% were active in any assay of this set; here they are far more common.
FMDV antiviral – shows antiviral activity against foot and mouth disease virus; FMDV antiviral cell assay, firefly luciferase signal; 0.23% of 120,000 active; Potency, µM (highest dose often 57.5 µM), inactives show top-dose activity change, negative = inhibition, most hits filed as inhibitors; AID 1745856; further: nearly all actives have a fitted effect of over 60% in size
FMDV RLuc – FMDV antiviral activity by Renilla signal. 0.32% of 120,000 active. FMDV replicon cells, Renilla luciferase signal. Potency, µM (doses to about 57.5 µM), without a hit: at the highest dose activity change, negative = inhibition, usual class: inhibitors; further: nearly all actives have a fitted effect of over 55% in size
Numbers without * were called inactive; ? = inconclusive. The call rests on the fitted dose curve. On the % scale 0 is the no-effect control and ±100 the full control effect; potency means the concentration at half of the fitted maximal effect.

SMILES	FMDV antiviral	FMDV RLuc
CC(C)COc1cccc(C(=O)Nc2ccc3oc(-c4ccncc4)nc3c2)c1	13.6%	5.9%
CCn1nnc(NCc2ccc(Cl)cc2Cl)n1	156.4%	12.5%
COc1cccc(NC(=O)CSc2nnc(COc3ccccc3)n2Cc2ccco2)c1	9.4%	16.3%
COc1ccc(CNC(=O)[C@@H](NC(=O)N2CCn3c2nc2ccccc23)C(C)C)cc1	-20.7%	2.7%
Cn1c(=O)c2c(nc(Cl)n2CC(=O)c2ccc(C(C)(C)C)cc2)n(C)c1=O	?	11.2µM*
CCOc1ccccc1Oc1ccc(CNC(=O)Nc2cccnc2)cn1	13.7%	-15.9%
C=CCn1c(COc2ccc(C(C)(C)C)cc2)n[nH]c1=S	56.0%	-0.9%
Cc1ccc(N/N=C/c2cccc(C(F)(F)F)c2)cc1Cl	2.6%	8.8%
Nc1nc(F)nc2c1ncn2[C@@H]1O[C@H](CO)[C@@H](O)[C@@H]1O	?	14.1µM*
COc1ccc(-c2cc3ccc(OS(C)(=O)=O)cc3oc2=O)cc1OC	2.1%	?
O=C(Cn1c(=O)oc2cc(S(=O)(=O)N3CCCCC3)ccc21)NCc1ccc(F)cc1	14.7%	-14.7%
CN(CC(=O)Nc1ccc(OC(F)(F)F)cc1)S(=O)(=O)c1ccc2c(c1)CCC(=O)N2	22.4µM*	?
CCCOc1ccc2ccccc2c1CN(C)C(=O)Cc1n[nH]c(=O)c2ccccc12	25.1µM*	?
CCOc1ccc(CN(CC)Cc2cc(=O)oc3ccc(OC)cc23)cc1	?	25.1µM*
O=C(Cn1c(=O)oc2cc(S(=O)(=O)N3CCCCCC3)ccc21)NCc1ccccc1Cl	28.2µM*	?
